Hits are enriched below; roughly 12% of the tested compounds scored in any of these assays.
HP1b binding inh – blocks HP1-beta chromodomain binding to methylated histone tails. P83916. AlphaScreen HP1-beta / biotin-H3K9me3 peptide binding. Potency, µM (top dose mostly 114 µM), inactives show top-dose activity change, negative = inhibition, usual class: inhibitors. actives 0.56% (n = 390,000). AID 540317; further: nearly all actives have a fitted effect of over 70% in size
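HP1-beta protein (50 nM final) preincubated 30 min at room temperature with biotinylated H3(1-18)K9me3 peptide (50 nM) in PBS pH 7.4, 0.01% Tween-20, then compound added for 30 min. AlphaScreen streptavidin donor/nickel chelate acceptor beads (10 ug/mL final), 30 min dark, luminescence read.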
G9a inh – inhibitors of human histone lysine methyltransferase G9a. G9a H3K9 monomethylation, AlphaScreen, 2 h. Potency, µM (titrated, usually from 102 µM), without a hit: at the top dose activity, negative = inhibition, usual class: inhibitors. actives 8.8% (n = 350,000); further: on the % scale 0 is the no-effect control and ±100 the full control effect; nearly all actives have a fitted effect of over 75% in size
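G9a (20 nM) preincubated 15 min RT with compounds, then 500 nM biotinylated H3K9 peptide and 20 uM SAM added; 2 h RT reaction. Monomethyl-H3K9 product detected by AlphaScreen with anti-H3K9me1 antibody, streptavidin donor and anti-rabbit IgG acceptor beads.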
JMJD2A Tudor – JMJD2A Tudor domain (human) inhibition | O75164 | AlphaScreen JMJD2A-Tudor / H3K4me3 peptide binding | Potency, µM (series often up to 114 µM), for inactives: top-dose activity change, negative = inhibition, most hits filed as inhibitors | actives 4.4% (n = 390,000); further: on the % scale 0 is the no-effect control and ±100 the full control effect; nearly all actives have a fitted effect of over 50% in size
Sfp inh – inhibitors of Bacillus subtilis Sfp phosphopantetheinyl transferase; Q9F4F7; Biochemical Sfp PPTase activity, qHTS; Potency, µM, inactives show largest response in the series, negative = inhibition, usual class: inhibitors; actives 3.5% (n = 310,000);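 further: the enzyme is Sfp with the accession as filed and its product quenches rhodamine fluorescence; 0% = enzyme reaction without inhibitor and -100% = no enzyme wells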
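Fluorescence-quenching assay: 15 nM Sfp-PPTase preincubated 15 min at room temperature with compound, then 5 uM rhodamine-CoA and 12.5 uM BHQ-2-labelled YbbR peptide added. Fluorescence (ex 525/em 598 nm) read at start and after 30 min; difference gives rate.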
BAZ2B block – blocks human BAZ2B. Q9UIF8. AlphaScreen BAZ2B-H3K14Ac peptide displacement. Potency, µM (highest dose often 114 µM), inactives show at the highest dose activity change, negative = inhibition, usual class: inhibitors. actives 4.4% (n = 360,000). AID 504333; further: on the % scale 0 is the no-effect control and ±100 the full control effect; nearly all actives have a fitted effect of over 60% in size
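BAZ2B 50 nM plus b-H3(5-23)K14Ac 50 nM, PBS pH 7.4/0.01% Tween-20, 30 min RT; compound added (max 110 uM), 30 min RT; streptavidin donor/Ni-chelate acceptor beads 10 ug/mL final, 20 min dark; AlphaScreen read.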
L3MBTL1 block – inhibitors of human L3MBTL1 | Q9Y468 | AlphaScreen L3MBTL1–H3K9me1 peptide binding | Potency, µM (highest dose often 57.1 µM), for inactives: top-dose activity, negative = inhibition, hits mostly inhibitors | actives 0.66% (n = 230,000) | AID 485360; further: on the % scale 0 is the no-effect control and ±100 the full control effect; nearly all actives have a fitted effect of over 60% in size
Target sequence (Q9Y468 whole entry, looked up): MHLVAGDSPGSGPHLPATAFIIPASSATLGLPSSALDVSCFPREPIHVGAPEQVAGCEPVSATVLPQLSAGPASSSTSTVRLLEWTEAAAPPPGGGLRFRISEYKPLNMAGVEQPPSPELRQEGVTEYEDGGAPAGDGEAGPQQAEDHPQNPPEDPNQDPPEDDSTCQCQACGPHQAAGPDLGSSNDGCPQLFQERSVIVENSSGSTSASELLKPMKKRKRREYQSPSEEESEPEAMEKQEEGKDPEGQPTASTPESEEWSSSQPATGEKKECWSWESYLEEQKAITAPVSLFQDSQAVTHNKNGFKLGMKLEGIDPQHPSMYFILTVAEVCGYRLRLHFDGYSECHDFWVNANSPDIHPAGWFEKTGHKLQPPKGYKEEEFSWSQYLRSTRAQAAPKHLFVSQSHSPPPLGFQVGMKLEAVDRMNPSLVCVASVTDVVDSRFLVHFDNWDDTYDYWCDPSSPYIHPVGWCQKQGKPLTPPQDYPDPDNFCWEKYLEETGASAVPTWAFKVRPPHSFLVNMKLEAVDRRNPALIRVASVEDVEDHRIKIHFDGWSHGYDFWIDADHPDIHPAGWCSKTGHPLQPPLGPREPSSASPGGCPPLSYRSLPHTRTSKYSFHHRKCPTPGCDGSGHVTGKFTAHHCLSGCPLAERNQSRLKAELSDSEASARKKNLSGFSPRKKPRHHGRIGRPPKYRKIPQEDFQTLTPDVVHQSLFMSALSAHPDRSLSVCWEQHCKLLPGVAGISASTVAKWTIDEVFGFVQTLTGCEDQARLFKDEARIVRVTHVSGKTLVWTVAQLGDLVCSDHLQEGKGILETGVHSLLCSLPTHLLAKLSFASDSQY
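AlphaScreen proximity signal between nickel-chelate acceptor and streptavidin donor beads (final 10 ug/mL) reports binding of 50 nM L3MBTL1 to 75 nM biotin-H3 K9me1 peptide; complex incubated with compounds 30 min at room temperature; cefsulodin titration as control.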
Sfp inh conf – confirmation of Bacillus subtilis Sfp PPTase inhibitors | Potency, µM (doses to about 114 µM), without a hit: top-dose activity change, negative = inhibition, actives largely listed as inhibitors | Sfp PPTase enzymatic assay, qHTS titration | actives 79% (n = 380) | shares compounds with Sfp inh | AID 2701;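 further: plate controls were uninhibited Sfp reaction for no effect and no enzyme control for full effect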
Starred values were filed as active, the others as inactive; ! = not active in a repeat; [ ] = another dose, or the depositor's remark. The call rests on the fitted dose curve; in most records, active means well fitted curve in the direction sought with a large enough effect; inconclusive means small, poorly fitted or top-dose-only effect, or another doubt; inactive means no such curve, though single readings can be large; an effect the other way counts as inactive or inconclusive. Potency means the concentration at half of the fitted maximal effect.

`O=C(Nc1ccc(F)cc1)C1=CC(=O)N2CCN=C2S1` gave G9a inh 1µM*, Sfp inh 0.562µM*, BAZ2B block inconclusive, L3MBTL1 block 9.9% and Sfp inh conf 11.8µM*.
For Cc1nc2ccccc2c(=O)n1/N=C/c1ccccc1 the results were HP1b binding inh 30.2%, G9a inh 28.1%[0.501 µM], JMJD2A Tudor 0.6%, Sfp inh 7.0%, BAZ2B block 0.1%[57.1 µM] and L3MBTL1 block 2.1%.
For Cc1ccc(CN(C(=O)Cn2nnc3ccccc32)C(C(=O)NCc2ccco2)c2ccc(C)o2)cc1 (stereo not given) the results were HP1b binding inh 32.7%, G9a inh -3.7%[59 µM], JMJD2A Tudor -9.7%, Sfp inh 18.7%, BAZ2B block -3.6% and L3MBTL1 block 9.3%.
`N#CC1=C(SCC(=O)Nc2ccccc2)NC(=O)CC1c1ccco1` (stereo not given) gave HP1b binding inh -13.2% and JMJD2A Tudor inconclusive.
Screening Cn1c(=O)c2cn3c(c2n(C)c1=O)C(c1ccccc1)CC(c1ccccc1)=N3 (stereo not given) returned HP1b binding inh 18.8%, G9a inh 8.91µM*, JMJD2A Tudor inconclusive, Sfp inh -5.8% and BAZ2B block inconclusive.
CC(C)[C@H](NC(=O)[C@@H]1Cc2ccccc2CN1)C(=O)NC1CCCCC1 was read as HP1b binding inh 41.1%, G9a inh -19.9%, JMJD2A Tudor 2.3%, Sfp inh 1.0% and BAZ2B block -14.9%.
Screening COc1ccc(C)cc1S(=O)(=O)Nc1cccc(-c2ccc(N3CCCCCC3)nn2)c1 returned HP1b binding inh 4.1%, G9a inh 10.5%[0.501 µM], JMJD2A Tudor 15.8µM*, Sfp inh 5.8% and BAZ2B block -13.0%.
Screening CN(C)C=Nc1ccccc1C1C=NNC1=O (stereo not given) returned G9a inh 39.8µM*, Sfp inh 17.8µM*, BAZ2B block -35.0%, L3MBTL1 block -13.9% and Sfp inh conf 9.3%.
`COc1ccc2nc(S(=O)Cc3ncc(C)c(OC)c3C)[nH]c2c1` (stereo not given) gave HP1b binding inh 14.1µM*, G9a inh 1.41µM*, JMJD2A Tudor 28.2µM*, Sfp inh 20µM*!, BAZ2B block 31.6µM*, L3MBTL1 block -12.8% and Sfp inh conf 37.3µM*.
COC(=O)[C@H](Cc1ccccc1)NC(=O)O[C@@H]1C(=O)c2ccc(OC)cc2O[C@H]1c1cccc(C(F)(F)F)c1 was read as Sfp inh -6.7%.
Screening Cc1ccc(OCCSc2nnc(-c3cccs3)o2)cc1Cl returned HP1b binding inh 246.3%, G9a inh 41.4%[59 µM], JMJD2A Tudor 180.5% and BAZ2B block 40.1%.
For O=C(CN1C(=O)CC(c2ccco2)Sc2ccccc21)Nc1ccccc1F (stereo not given) the results were HP1b binding inh 1.3%, G9a inh inconclusive, JMJD2A Tudor inconclusive, Sfp inh 15.8µM*, BAZ2B block inconclusive, L3MBTL1 block -20.4% and Sfp inh conf 21µM*.
`CN1CCN(C(=S)c2ccc(Br)cc2)CC1` gave HP1b binding inh -20.6%, G9a inh 20µM*, JMJD2A Tudor -24.5%, Sfp inh 1.26µM*, BAZ2B block -9.7%, L3MBTL1 block 0.5% and Sfp inh conf 13.2µM*.
CCc1c(C)sc(NC(=O)c2ccoc2C)c1C(N)=O was read as HP1b binding inh 28.2µM*, G9a inh 7.08µM*, JMJD2A Tudor 56.2µM*, Sfp inh 11.2µM*, BAZ2B block inconclusive and Sfp inh conf 8.35µM*.
Screening C=C1c2cc(C)ccc2NC(=O)N1c1ccc(C)cc1 returned HP1b binding inh 29.1%, G9a inh 10µM*, JMJD2A Tudor 0.4%, Sfp inh 13.3% and BAZ2B block -11.4%.
For Clc1cccc(-c2ccc(/C=N/n3cnnc3)o2)c1 the results were HP1b binding inh -1.1%, G9a inh 4.7%[12.7 µM], JMJD2A Tudor -21.5%, Sfp inh -20.7% and BAZ2B block -8.7%.
COc1ccccc1CCNC(=O)C(=O)NCC(c1ccc2c(c1)OCO2)N1CCOCC1 (stereo not given) was read as HP1b binding inh 4.7%[57 µM], G9a inh -12.7%[59 µM], JMJD2A Tudor -13.9% and BAZ2B block -29.6%.
For CCOc1ccc(C2CC(=O)c3c([nH]c(C(=O)OC4CCCCCC4)c3C)C2)cc1 (stereo not given) the results were HP1b binding inh 14.5%, G9a inh 6.8%[59 µM], JMJD2A Tudor -0.4% and BAZ2B block -6.3%.
`CCOC(=O)C1CCN(C(=O)c2nn(-c3ccc(C)cc3)c(=O)n(C)c2=O)CC1` gave HP1b binding inh 14.3%[57 µM], G9a inh 7.7%[59 µM], JMJD2A Tudor -15.7% and BAZ2B block 1.4%.
For Nc1cccc(C(=O)OCC(=O)Nc2cccc3c2C(=O)c2ccccc2C3=O)c1 the results were HP1b binding inh -14.2%, G9a inh -7.8%[59 µM], JMJD2A Tudor -5.9%, Sfp inh -11.4%, BAZ2B block -1.1% and L3MBTL1 block -8.5%.
CN(C)c1ccc(C(=S)N2CCN(Cc3ccccc3)CC2)cc1 was read as HP1b binding inh inconclusive, G9a inh 8.91µM*, JMJD2A Tudor 56.2µM*, Sfp inh 2.24µM*, BAZ2B block 35.5µM*, L3MBTL1 block -24.3% and Sfp inh conf 11.8µM*.
Screening CN(CCc1ccc(Cl)c(Cl)c1)C[C@@H](O)COc1ccc(NS(C)(=O)=O)cc1 returned Sfp inh 3.0%.
Screening Cc1csc(=NC(=O)c2ccccc2)n1Cc1ccco1 returned HP1b binding inh -5.1%, G9a inh inconclusive, JMJD2A Tudor -20.9%, Sfp inh -6.2%, BAZ2B block -36.6% and L3MBTL1 block 0.7%.

Bioassay records: PubChem BioAssay, National Center for Advancing Translational Sciences (NCATS)
